# Source: PubChem BioAssay AID1159580 (chemical genetic matrix, 2015)
# The whole screen tested about 5,500 compounds, of which about 2,000 (36%) were called active. Not shown: some 18% with an inconclusive outcome. Some of the results follow. Unmarked numbers belong to inactive results. Cut-off read from the data, not from the text of the source: active = normalized growth mostly below about 0.91 (no sharp cut-off); inconclusive = no clear call, values can overlap the other calls; inactive = mostly above about 0.92.
# Assay: chemical genetic growth profiling, strain panel (AID 1159580);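 note: tested at 20 µM; growth read once vehicle control cultures reached saturation at 30 °C; 1 = growth at the plate median or of vehicle wells; lower values mean less growth of the strain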
# Conditions: growth OD
# [1] = S. cerevisiae deletion strains, locus YDL101C, strain DUN1, hits give low values
# [2] = S. cerevisiae deletion strains, locus YHR030C, strain SLT2, hits give low values
# [3] = S. cerevisiae deletion strains, locus YAL013W, strain DEP1, hits give low values
# [4] = S. cerevisiae deletion strains, locus YBR229C, strain ROT2, hits give low values
# [5] = S. cerevisiae deletion strains, locus YDR150W, strain NUM1, hits give low values
# [6] = S. cerevisiae deletion strains, locus YEL061C, strain CIN8, hits give low values
# [7] = S. cerevisiae deletion strains, locus YGR078C, strain PAC10, hits give low values
# [8] = S. cerevisiae deletion strains, locus YHR087W, strain rtc3, hits give low values
# [9] = S. cerevisiae deletion strains, locus YJR043C, strain POL32, hits give low values
# [10] = S. cerevisiae deletion strains, locus YJR075W, strain HOC1, hits give low values
# [11] = S. cerevisiae deletion strains, locus YKL190W, strain CNB1, hits give low values
# [12] = S. cerevisiae deletion strains, locus YLR039C, strain RIC1, hits give low values
# [13] = S. cerevisiae deletion strains, locus YLR058C, strain SHM2 (second series), hits give low values
# [14] = S. cerevisiae deletion strains, locus YLR085C, strain ARP6, hits give low values
# [15] = S. cerevisiae deletion strains, locus YLR262C, strain YPT6, hits give low values
# [16] = S. cerevisiae deletion strains, locus YML094W, strain GIM5, hits give low values
# [17] = S. cerevisiae deletion strains, locus YMR219W, strain ESC1, hits give low values
# [18] = S. cerevisiae deletion strains, locus YMR263W, strain SAP30, hits give low values
# [19] = S. cerevisiae deletion strains, locus YNL153C, strain GIM3, hits give low values
# [20] = S. cerevisiae deletion strains, locus YNL298W, strain CLA4 (second series), hits give low values
# [21] = S. cerevisiae deletion strains, locus YNL322C, strain KRE1, hits give low values
# [22] = S. cerevisiae deletion strains, locus YNR030W, strain Alg12, hits give low values
# [23] = S. cerevisiae deletion strains, locus YPL055C, strain LGE1, hits give low values
# [24] = S. cerevisiae deletion strains, locus YPL241C, strain CIN2, hits give low values
# [25] = S. cerevisiae deletion strains, locus YPR135W, strain CTF4, hits give low values
# [26] = S. cerevisiae strains, strain wild type, hits give low values
structure (smiles),measurement,setting,value
C/C(=N/NC(=O)c1ccc(C(C)(C)C)cc1)c1ccccc1O,normalized growth,"S. cerevisiae deletion strains, locus YAR019C, strain CDC15, hits give low values",0.985
same,normalized growth,"S. cerevisiae deletion strains, locus YBL105C, strain PKC1, hits give low values",0.979
same,normalized growth,"S. cerevisiae deletion strains, locus YBR135W, strain CKS1, hits give low values",0.969
same,normalized growth,"S. cerevisiae deletion strains, locus YBR136W, strain MEC1, hits give low values",0.979
same,normalized growth,"S. cerevisiae deletion strains, locus YBR160W, strain CDC28, hits give low values",0.98
same,normalized growth,"S. cerevisiae deletion strains, locus YDL017W, strain CDC7, hits give low values",0.979
same,normalized growth,"S. cerevisiae deletion strains, locus YDL028C, strain MPS1, hits give low values",0.974
same,normalized growth,[1],0.963
same,normalized growth,"S. cerevisiae deletion strains, locus YDL108W, strain KIN28, hits give low values",0.972
same,normalized growth,"S. cerevisiae deletion strains, locus YDL132W, strain cdc53, hits give low values",0.98
same,normalized growth,"S. cerevisiae deletion strains, locus YDL214C, strain PRR2, hits give low values",0.976
same,normalized growth,"S. cerevisiae deletion strains, locus YDR052C, strain DBF4, hits give low values",0.979
same,normalized growth,"S. cerevisiae deletion strains, locus YDR054C, strain cdc34, hits give low values",0.978
same,normalized growth,"S. cerevisiae deletion strains, locus YDR226W, strain ADK1, hits give low values",0.971
same,normalized growth,"S. cerevisiae deletion strains, locus YDR477W, strain SNF1, hits give low values",0.985
same,normalized growth,"S. cerevisiae deletion strains, locus YER123W, strain YCK3, hits give low values",0.97
same,normalized growth,"S. cerevisiae deletion strains, locus YER133W, strain GLC7, hits give low values",0.979
same,normalized growth,"S. cerevisiae deletion strains, locus YFL009W, strain cdc4, hits give low values",0.977
same,normalized growth,"S. cerevisiae deletion strains, locus YFL029C, strain CAK1, hits give low values",0.974
same,normalized growth,"S. cerevisiae deletion strains, locus YFR003C, strain YPI1, hits give low values",0.979
same,normalized growth,"S. cerevisiae deletion strains, locus YFR019W, strain FAB1, hits give low values",1.01
same,normalized growth,"S. cerevisiae deletion strains, locus YFR028C, strain CDC14, hits give low values",0.981
same,normalized growth,"S. cerevisiae deletion strains, locus YGR040W, strain KSS1, hits give low values",0.994
same,normalized growth,"S. cerevisiae deletion strains, locus YGR052W, strain FMP48, hits give low values",1
same,normalized growth,"S. cerevisiae deletion strains, locus YGR092W, strain DBF2, hits give low values",0.934
same,normalized growth,[2],0.876
same,normalized growth,"S. cerevisiae deletion strains, locus YHR079C, strain IRE1, hits give low values",0.952
same,normalized growth,"S. cerevisiae deletion strains, locus YHR082C, strain KSP1, hits give low values",1.07
same,normalized growth,"S. cerevisiae deletion strains, locus YHR205W, strain SCH9, hits give low values",0.995
same,normalized growth,"S. cerevisiae deletion strains, locus YIL147C, strain SLN1, hits give low values",0.976
same,normalized growth,"S. cerevisiae deletion strains, locus YJL095W, strain BCK1, hits give low values",0.972
same,normalized growth,"S. cerevisiae deletion strains, locus YJL128C, strain PBS2, hits give low values",0.939
same,normalized growth,"S. cerevisiae deletion strains, locus YJL157C, strain FAR1, hits give low values",0.981
same,normalized growth,"S. cerevisiae deletion strains, locus YJR016C, strain ILV3, hits give low values",0.987
same,normalized growth,"S. cerevisiae deletion strains, locus YJR066W, strain TOR1 (second series), hits give low values",0.969
same,normalized growth,"S. cerevisiae deletion strains, locus YJR066W, strain TOR1, hits give low values",1.05
same,normalized growth,"S. cerevisiae deletion strains, locus YKL048C, strain ELM1, hits give low values",0.985
same,normalized growth,"S. cerevisiae deletion strains, locus YKL067W, strain YNK1, hits give low values",0.966
same,normalized growth,"S. cerevisiae deletion strains, locus YKL101W, strain HSL1, hits give low values",0.987
same,normalized growth,"S. cerevisiae deletion strains, locus YKL193C, strain SDS22, hits give low values",0.988
same,normalized growth,"S. cerevisiae deletion strains, locus YKL203C, strain TOR2, hits give low values",1.01
same,normalized growth,"S. cerevisiae deletion strains, locus YLR113W, strain HOG1, hits give low values",0.779 (active)
same,normalized growth,"S. cerevisiae deletion strains, locus YLR133W, strain CKI1, hits give low values",0.988
same,normalized growth,"S. cerevisiae deletion strains, locus YLR403W, strain SFP1, hits give low values",1
same,normalized growth,"S. cerevisiae deletion strains, locus YML070W, strain DAK1, hits give low values",0.964
same,normalized growth,"S. cerevisiae deletion strains, locus YMR001C, strain CDC5, hits give low values",0.978
same,normalized growth,"S. cerevisiae deletion strains, locus YMR205C, strain PFK2 (second series), hits give low values",0.981
same,normalized growth,"S. cerevisiae deletion strains, locus YMR277W, strain FCP1, hits give low values",0.98
same,normalized growth,"S. cerevisiae deletion strains, locus YNL006W, strain LST8, hits give low values",0.976
same,normalized growth,"S. cerevisiae deletion strains, locus YNL020C, strain ARK1, hits give low values",1.01
same,normalized growth,"S. cerevisiae deletion strains, locus YNL161W, strain CBK1, hits give low values",0.983
same,normalized growth,"S. cerevisiae deletion strains, locus YNL183C, strain NPR1, hits give low values",1.01
same,normalized growth,"S. cerevisiae deletion strains, locus YNL207W, strain RIO2, hits give low values",0.969
same,normalized growth,"S. cerevisiae deletion strains, locus YNL222W, strain SSU72, hits give low values",0.976
same,normalized growth,"S. cerevisiae deletion strains, locus YNL307C, strain MCK1 (second series), hits give low values",1.01
same,normalized growth,"S. cerevisiae deletion strains, locus YOL078W, strain AVO1, hits give low values",0.986
same,normalized growth,"S. cerevisiae deletion strains, locus YOL136C, strain PFK27, hits give low values",0.977
same,normalized growth,"S. cerevisiae deletion strains, locus YOR061W, strain CKA2, hits give low values",0.995
same,normalized growth,"S. cerevisiae deletion strains, locus YOR119C, strain RIO1, hits give low values",1.05
same,normalized growth,"S. cerevisiae deletion strains, locus YOR231W, strain MKK1, hits give low values",0.952
same,normalized growth,"S. cerevisiae deletion strains, locus YOR329C, strain SCD5, hits give low values",0.975
same,normalized growth,"S. cerevisiae deletion strains, locus YPL031C, strain PHO85, hits give low values",0.979
same,normalized growth,"S. cerevisiae deletion strains, locus YPL153C, strain RAD53, hits give low values",0.981
same,normalized growth,"S. cerevisiae deletion strains, locus YPL204W, strain HRR25, hits give low values",0.967
same,normalized growth,"S. cerevisiae deletion strains, locus YPL209C, strain IPL1, hits give low values",0.977
same,normalized growth,"S. cerevisiae deletion strains, locus YPL256C, strain CLN2, hits give low values",0.808 (active)
same,normalized growth,"S. cerevisiae deletion strains, locus YPR025C, strain CCL1, hits give low values",0.971
same,normalized growth,"S. cerevisiae deletion strains, locus YPR106W, strain ISR1, hits give low values",0.986
same,normalized growth,"S. cerevisiae deletion strains, locus YPR111W, strain DBF20, hits give low values",0.972
same,normalized growth,"S. cerevisiae deletion strains, strain NNK1, hits give low values",0.966
same,normalized growth,"S. cerevisiae deletion strains, strain TSCII, hits give low values",0.981
O=C(COC(=O)c1ccccc1C(=O)c1ccccc1)c1ccccc1,normalized growth,[3],0.984
same,normalized growth,[4],0.988
same,normalized growth,[1],0.97
same,normalized growth,[5],0.969
same,normalized growth,[6],0.989
same,normalized growth,[7],0.98
same,normalized growth,"S. cerevisiae deletion strains, locus YGR229C, strain SMI1, hits give low values",0.993
same,normalized growth,[2],0.861
same,normalized growth,[8],0.98
same,normalized growth,[9],0.979
same,normalized growth,[10],0.957
same,normalized growth,[11],0.998
same,normalized growth,[12],0.912
same,normalized growth,[13],0.984
same,normalized growth,[14],0.936
same,normalized growth,[15],0.933
same,normalized growth,[16],0.99
same,normalized growth,[17],0.978
same,normalized growth,[18],0.902
same,normalized growth,[19],0.99
same,normalized growth,[20],0.971
same,normalized growth,[21],0.989
same,normalized growth,[22],0.975
same,normalized growth,[23],0.979
same,normalized growth,[24],0.95
same,normalized growth,[25],0.868
same,normalized growth,[26],1
COc1cccc(C(=O)N/N=C(/C)c2ccccc2O)c1,normalized growth,[3],0.975
same,normalized growth,[4],0.961
same,normalized growth,"S. cerevisiae deletion strains, locus YCL061C, strain MRC1, hits give low values",0.915
same,normalized growth,[1],0.93
same,normalized growth,[5],0.92
same,normalized growth,[6],0.982
same,normalized growth,[7],0.955
same,normalized growth,[2],0.466 (active)
same,normalized growth,[8],0.981
same,normalized growth,[9],0.958
same,normalized growth,[10],0.969
same,normalized growth,[11],0.802 (active)
same,normalized growth,[12],0.618 (active)
same,normalized growth,[13],0.994
same,normalized growth,[14],0.395 (active)
same,normalized growth,[15],0.625 (active)
same,normalized growth,[16],0.817 (active)
same,normalized growth,[17],0.987
same,normalized growth,[18],0.969
same,normalized growth,"S. cerevisiae deletion strains, locus YMR307W, strain GAS1, hits give low values",0.537 (active)
same,normalized growth,"S. cerevisiae deletion strains, locus YNL128W, strain TEP1, hits give low values",0.871 (active)
same,normalized growth,[19],0.973
same,normalized growth,[20],0.805 (active)
same,normalized growth,[21],0.985
same,normalized growth,[22],0.759 (active)
same,normalized growth,[23],0.991
same,normalized growth,[24],0.791 (active)
same,normalized growth,[25],0.592 (active)
same,normalized growth,[26],0.777 (active)
